Source: ChEMBL document CHEMBL3988442, “University of Dundee, Small-Polar-MMV Screening Library” (2021)

Tests used:
[1] = biological target: T1, Aspartate--tRNA(Asp/Asn) ligase (Mycobacterium tuberculosis (strain ATCC 25618 / H37Rv)) (UniProt P9WFW3); assay: Assay for Asp RNA synthetase-1 from Mycobacterium tuberculosis; format: functional; parameters: scale not given: direction of the effect not stated beside the values; details: 30 µM; further: in the data most compounds retested in dose-response had high values
T1 sequence (whole entry): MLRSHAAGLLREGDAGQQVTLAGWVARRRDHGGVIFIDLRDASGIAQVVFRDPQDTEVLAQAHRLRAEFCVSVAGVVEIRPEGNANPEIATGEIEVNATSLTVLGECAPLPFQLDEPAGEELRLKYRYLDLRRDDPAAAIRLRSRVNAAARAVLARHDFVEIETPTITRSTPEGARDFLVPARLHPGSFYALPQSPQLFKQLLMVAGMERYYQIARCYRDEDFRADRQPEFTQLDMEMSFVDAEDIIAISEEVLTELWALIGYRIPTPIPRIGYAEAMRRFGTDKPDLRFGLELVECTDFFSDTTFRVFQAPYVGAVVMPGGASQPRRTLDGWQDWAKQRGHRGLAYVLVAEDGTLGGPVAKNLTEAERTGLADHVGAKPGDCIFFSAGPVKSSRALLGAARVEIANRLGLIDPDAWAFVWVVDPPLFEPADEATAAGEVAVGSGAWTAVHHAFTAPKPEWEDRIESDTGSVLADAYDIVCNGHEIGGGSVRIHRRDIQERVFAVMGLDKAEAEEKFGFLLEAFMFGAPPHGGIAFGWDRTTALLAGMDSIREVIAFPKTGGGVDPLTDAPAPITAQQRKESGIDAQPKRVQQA

[2] = biological target: Shiga toxin 2 (Escherichia coli O157:H7) (UniProt P09385+P09386); assay: E. coli 0.157:H7 Shiga Toxin SOP - stx2 screening assay; format: functional; parameters: scale not given: direction of the effect not stated beside the values; details: 30 µM

SMILES | Percent Effect [1] | Percent Effect [2]
Cc1nn(CCO)c(C)c1CNC1CCC(C)(C)c2ccccc21 (stereo unspecified) | -0.793% | –
CCC(C)NC(=O)c1ccccc1-n1cnnn1 (stereo unspecified) | -5.94% | –
CCC(O)CNC(=O)C1(N(C)Cc2ccccc2)Cc2ccccc2C1 (stereo unspecified) | 2.72% | –
Cn1c(C(=O)N2CCC(C(=O)N3CCCC3)CC2)c(Cl)c2ccccc21 | -5.07% | –
Cc1cccc(C2(CNC(=O)CCNS(C)(=O)=O)CCCC2)c1 | -6.94% | -8.2%
CC(C)c1nccn1CCCNC(=O)c1ccc(N(C)C)nc1 | -2.17% | –
NC(=O)C1CCCN1Cc1cccc(NC(=O)c2ccsc2)c1 (stereo unspecified) | 2.98% | –
O=C1CCC2(CCN(Cc3cc(F)ccc3Cl)CC2)CN1C1CCCC1 | 0.0575% | –
COc1cccc([C@@H]2CN(C(=O)c3ccc(C)cc3O)C[C@H]2C(=O)O)c1 | 1.74% | -5.94%
CC(O)CN1CCN(C(=O)c2cn(-c3ccccc3Cl)nn2)CC1 (stereo unspecified) | 3.29% | -10.2%
COCCN1C(=O)CO[C@H]2CN(Cc3c[nH]nc3-c3ccccc3)C[C@@H]21 | -1.03% | 7.69%
COC(=O)CCN1CCCC1c1ccccc1Cl (stereo unspecified) | 2.1% | –
CN(CC1(O)CCCN(CCC2CCCCC2)C1=O)C1CCOCC1 (stereo unspecified) | 0.172% | –
c1ncn(CC2CN(CC3CCCC3)CCO2)n1 (stereo unspecified) | 2.9% | -0.78%
O=S(=O)(Cc1ccccc1F)NCCCN1CCCCC1 | 0.172% | –
CCc1nc(NS(=O)(=O)c2ccc(F)cc2C)no1 | -2.08% | –
c1cnn(Cc2nnc(C3CCN(C4CCOCC4)CC3)n2C2CC2)c1 | -4.17% | –
Cc1cccc(CN2CCN(Cc3ccccc3)CC(O)C2)n1 (stereo unspecified) | 2.13% | 13.4%
CSCCC(CO)NC(=O)c1sc(-c2ccccc2Cl)nc1C (stereo unspecified) | -2.58% | -30.8%
Cc1csc(C2CCCN(C(=O)c3cnc4n[nH]c(C)c4c3)C2)n1 (stereo unspecified) | 0.533% | 21.9%
CC(C)(N)CN1CCC(c2nnc(CN3CCCC3)n2C2CC2)CC1 | -1.87% | –
O=C(O)C(c1ccc2c(c1)OCO2)N1CCC(C(=O)N2CCCC2)CC1 (stereo unspecified) | -0.103% | –
O=C(NCc1ccncc1)N(Cc1ccccc1F)C1CC1 | -1.67% | –
CCOc1ncccc1CNC(=O)N1CCCC1c1cc(C)no1 (stereo unspecified) | -2.06% | –
Cc1cn2c(n1)CCC(NC(=O)c1ccc(CS(C)(=O)=O)cc1)C2 (stereo unspecified) | -0.233% | -16.5%
CCCn1cc(C(=O)N(C)Cc2nc(-c3ccccn3)no2)c(C)n1 | -0.218% | –
CCCC(C)CN1CCC(n2cc(C3CCCC3)nn2)CC1 (stereo unspecified) | 2.26% | –
